Records with an inconclusive call do not appear. Values without a mark were called inactive. The source made the active and inactive calls. Calls follow the shape of the full dose curve.
Target: Retinoic acid receptor RXR-alpha (Homo sapiens) (UniProt P19793)
Assay: qHTS assay to identify small molecule agonists of the RXR signaling pathway (AID 1159527); also: nearly all actives have a fitted effect of over 35% in size
Details: HEK293T RXRa-UAS-bla, beta-lactamase ratio, 16 h; series mostly up to 76.8 µM; activation: at the top concentration
Excerpt: U.S. Tox21 Program National Center for Advancing Translational Sciences [NCATS] NIH Chemical Genomics Center [NCGC] U.S. Environmental Protection Agency [EPA] National Institutes of Environmental Health Sciences [NIEHS] National Toxicology Program [NTP] U.S. Food and Drug Administration [FDA] Tox21 Assay Overview: The Retinoid X receptor (RXR), a nuclear hormone receptor expressed in liver, spleen, placenta, epidermis, central nervous system. These receptors are able to form homo and heterodimers with other nuclear receptors and due to this heterodimerizing ability, RXR functions as master regulators producing diverse physiological effects. Three subtypes of RXR exist; alpha, beta and gamma. Retinoid X receptor alpha (RXR-alpha) has potential roles in metabolic signaling pathways, skin alopecia, dermal cysts, cardiac development, insulin sensitization etc. Therefore screening environmental chemicals on RXR-alpha signaling can be used for the studies focused on such therapeutic applications. For quantification of RXR-alpha ligands signaling, GeneBLAzer RXR alpha-UAS-bla HEK 293T (Life Technologies, Carlsbad, CA) cells containing a beta-lactamase reporter-gene under control of Retinoid X receptor-alpha response element were used to screen Tox21 10K library.
Tox21 Assay Protocol Summary: RXR-alpha HEK 293T cells were dispensed at 2,000 cells/6 uL of assay medium containing 2% charcoal-stripped FBS using a Multidrop Combi (ThermoFisher Scientific, Waltham, MA) dispenser. The assay was performed in black wall/clear-bottom 1536-well plates (Greiner Bio-One North America Inc. Monroe, NC). 9-cis retinoic acid was used as a positive control in the agonist mode screen. After the assay plates were incubated at 37 C and 5% CO2 for 5 hr, 23 nL of compounds dissolved in DMSO, positive controls or DMSO only were transferred to the assay plate by a Pintool station (Kalypsys, San Diego, CA). The assay plates were incubated at 37 C and 5% CO2 for 16 hr. One uL of LiveBLAzer B/G FRET substrate (Life Technologies) was added using a Flying Reagent Dispenser (Aurora Discovery, San Diego, CA) and the plates were incubated at room temperature for 2 hr. Fluorescence intensity (405 nm excitation, 460/530 nm emission) was measured using an Envision plate reader (PerkinElmer, Shelton, CT).
% is scaled to controls: 0 for no effect and ±100 for the full control effect; potency is read from the fitted curve at half-maximal effect.

Retinoic acid receptor RXR-alpha (Homo sapiens), sequence (P19793 whole entry, looked up): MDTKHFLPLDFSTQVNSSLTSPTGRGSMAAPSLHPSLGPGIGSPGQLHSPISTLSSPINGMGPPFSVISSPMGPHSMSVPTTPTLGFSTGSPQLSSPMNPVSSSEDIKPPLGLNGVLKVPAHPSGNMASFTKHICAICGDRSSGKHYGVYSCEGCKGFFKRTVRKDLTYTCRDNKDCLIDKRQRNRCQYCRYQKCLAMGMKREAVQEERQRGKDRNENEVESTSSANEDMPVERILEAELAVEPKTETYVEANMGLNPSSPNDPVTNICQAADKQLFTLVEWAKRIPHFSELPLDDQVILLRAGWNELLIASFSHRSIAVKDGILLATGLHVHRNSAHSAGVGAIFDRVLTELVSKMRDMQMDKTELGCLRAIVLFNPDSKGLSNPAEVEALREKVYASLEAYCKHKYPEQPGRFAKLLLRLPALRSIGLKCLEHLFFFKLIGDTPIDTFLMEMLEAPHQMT

SMILES	activation	Potency
Nc1ccc(N)c2c1C(=O)c1ccccc1C2=O	-11.8%	
CCOC(=O)C1=C[C@]2(CC)CCCN3CCc4c(n1c1ccccc41)[C@@H]32	-11.2% [at 35.3 µM]	
CCCCCCCCCOS(=O)(=O)O	-0.129%	
O=C(O)c1ccco1	1.22%	
CNC(=O)CN(CCN(CCN(CC(=O)[O-])CC(=O)NC)CC(=O)[O-])CC(=O)[O-].O.[Gd+3]	8.04% [at 35.3 µM]	
c1cc(CCCc2ccncc2)ccn1	-3.71%	
CCCCCCCC/C=C\CCCCCCCC(=O)OCC	5.4%	
CN(C)c1ccc(/C=C/c2ccc([N+](=O)[O-])cc2)cc1	-7.68% [at 6.98 µM]	
COc1ccc(C)cc1[N+](=O)[O-]	-7.32%	
Cc1oc(-c2ccccc2)nc1CCOc1cccc2c1ccn2CCC(=O)O		17.4 µM (active)
CN(C)CCN(Cc1ccsc1)c1ccccn1	4.31% [at 35.3 µM]	
O=C(O)CC(=O)C(=O)O	11.5%	
CCC(C)O (stereo not given)	-0.595%	
NS(=O)(=O)c1ccc(N2CCCCS2(=O)=O)cc1	0.326% [at 35.3 µM]	
COCCCN1CCC(NC(=O)c2cc(Cl)c(N)c3c2OCC3)CC1	13.5% [at 35.3 µM]	
Cc1cccc(C)c1NC(=O)CN(CC(=O)O)CC(=O)O	0.0186% [at 35.3 µM]	
C=CCOc1ccccc1OCC(O)CNC(C)C (stereo not given)	6.78% [at 35.3 µM]	
CCOc1ccc(N)c([N+](=O)[O-])c1	-0.401%	
COc1ccnc(CS(=O)c2nc3ccc(OC(F)F)cc3[nH]2)c1OC (stereo not given)	-8.17% [at 35.3 µM]	
CCCn1cnc2c1c(=O)n(CCCCC(C)=O)c(=O)n2C	8.87% [at 35.3 µM]	

SMILES	activation	Potency
Cc1ccc(N=Nc2c(O)c(C(=O)O)cc3ccccc23)c(S(=O)(=O)O)c1	13.8% [at 35.3 µM]	
O=CC1CC=CCC1 (stereo not given)	1.19%	
Cc1cc(C(=O)O)ccc1[N+](=O)[O-]	0.0326%	
O=[N+]([O-])c1cccc(S(=O)(=O)O)c1	-20.1%	
CCCCO	-11.9%	
COC(C)OC	4.04%	
COc1cc2nc(N3CCN(C(=O)C4COc5ccccc5O4)CC3)nc(N)c2cc1OC (stereo not given)	-18.4% [at 35.3 µM]	
CCN(CC)CCNC(=O)c1cc(Br)c(N)cc1OC	10.4% [at 35.3 µM]	
O=C(Cl)c1cc(C(=O)Cl)cc(C(=O)Cl)c1	-10.8%	
CCCCC(=O)OCC(=O)[C@H]1[C@H](C)C[C@H]2[C@@H]3C[C@H](F)C4=CC(=O)C=C[C@]4(C)[C@@]3(F)[C@@H](O)C[C@@]21C	-10.5% [at 35.3 µM]	
CC1=CC[C@H](C(C)C)C=C1	-12.1%	
COS(=O)(=O)C(F)(F)F	-11.4%	
C=C(C)C(=O)OCCOCC	-3.42%	
O=C1OC(=O)C2C3C=CC(C3)C12 (stereo not given)	12.2%	
O=[N+]([O-])c1ccc(NCCO)c(OCCO)c1	-15.5%	
OCCNCc1ccccc1	16.7%	
CCO[Si](CCCCl)(OCC)OCC	-3.84%	
CC1=CCCC(C)(C)C12CCC(C)O2 (stereo not given)	-6.09%	
Cc1ccc(C(C)OC(=O)C2(C)CCC(C(=O)O)C2(C)C)cc1 (stereo not given)	0.487% [at 35.3 µM]	
C/C=C/C=C/CO	-1.84%	

Source: PubChem BioAssay (Tox21)
